# Screens (PubChem BioAssay)
# Gal4-VP16 FLuc = Gal4-VP16 reporter inhibition counter-screen | Drosophila S2 Gal4-VP16 UAS-luciferase, luminescence, 20 h | Potency, µM (top dose mostly 53.6 µM), most hits filed as inhibitors | 3.5% of 310,000 active;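 further: Gal4-VP16 expression switched on by copper sulfate through the metallothionein promoter; nearly all actives have a fitted effect of over 50% in size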
# Sfp PPTase inh = blocks B. subtilis Sfp PPTase activity | Biochemical Sfp PPTase activity, qHTS | AID 1490 | Potency, µM, usual class: inhibitors | 3.5% of 310,000 active | Q9F4F7;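 further: the enzyme is Sfp with the accession as filed and its product quenches rhodamine fluorescence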
#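 Compounds were incubated with enzyme (final 15 nM) for 15 min at room temperature before substrate addition started the reaction. Fluorescence at 525 nm excitation, 598 nm emission was recorded immediately and after 30 minutes.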
# PLK1 PBD block = PLK1 (human) polo-box domain binding inhibition. 2.8% of 360,000 active. AID 720504. P53350. Potency, µM, usual class: inhibitors. Plk1 PBD binding of FITC phosphopeptide, fluorescence polarization; further: series mostly up to about 57 µM; nearly all actives have a fitted effect of over 65% in size
# Target sequence (P53350 whole entry, looked up, the tested form may be a part): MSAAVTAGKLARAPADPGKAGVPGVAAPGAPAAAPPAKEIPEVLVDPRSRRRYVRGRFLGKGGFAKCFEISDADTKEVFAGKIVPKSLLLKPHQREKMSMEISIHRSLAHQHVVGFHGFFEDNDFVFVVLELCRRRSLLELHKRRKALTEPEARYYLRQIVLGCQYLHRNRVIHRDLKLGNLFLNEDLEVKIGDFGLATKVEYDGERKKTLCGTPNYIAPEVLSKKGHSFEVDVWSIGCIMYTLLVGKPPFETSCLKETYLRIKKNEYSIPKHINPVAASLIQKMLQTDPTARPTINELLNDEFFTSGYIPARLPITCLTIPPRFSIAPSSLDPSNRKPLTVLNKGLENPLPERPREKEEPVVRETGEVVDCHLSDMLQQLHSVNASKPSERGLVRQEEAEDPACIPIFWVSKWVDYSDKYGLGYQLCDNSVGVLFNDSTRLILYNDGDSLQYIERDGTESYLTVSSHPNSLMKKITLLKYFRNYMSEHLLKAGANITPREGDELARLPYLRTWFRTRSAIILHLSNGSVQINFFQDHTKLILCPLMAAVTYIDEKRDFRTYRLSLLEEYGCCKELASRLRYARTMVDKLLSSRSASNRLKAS
# ALDH1A1 block = ALDH1A1 (human) enzyme inhibition; Purified ALDH1A1, NADH fluorescence, propionaldehyde substrate; Potency, µM (titrated, usually from 75.3 µM), hits mostly inhibitors; AID 1030; 7.3% of 220,000 active; P00352; active means well fitted inhibition curve with a large enough effect, not every such curve was filed as active; inconclusive means small, poorly fitted or top-dose-only effect, or another doubt; inactive means no such curve, though single readings can be large or run the other way
# RORgamma inh = blocks mouse ROR gamma transcriptional activity | Drosophila S2 Gal4-RORgamma UAS-luciferase reporter, 20 h | Potency, µM (highest dose often 53.6 µM), hits mostly inhibitors | 5.4% of 310,000 active | AID 2551; further: nearly all actives have a fitted effect of over 60% in size
#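 Drosophila Schneider cells stably carrying a metallothionein-driven Gal4 DBD–ROR gamma fusion and a UAS-Photinus luciferase reporter were exposed to compound for 1 hr, then induced with copper sulfate (700 uM final) for 20 hr at ambient temperature before luminescence reading.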
# Hits are given with their value; . = inactive; ? = inconclusive; / = no result shown; [ ] = dose if it differs, or a comment. A selection: hits, their analogues and other compounds. The true share with any hit is near 12%. Unless noted, the call rests on the fitted dose curve; in most records, active means well fitted curve in the direction sought with a large enough effect; inconclusive means small, poorly fitted or top-dose-only effect, or another doubt; inactive means no such curve, though single readings can be large; an effect the other way counts as inactive or inconclusive.
SMILES,Gal4-VP16 FLuc,Sfp PPTase inh,PLK1 PBD block,ALDH1A1 block,RORgamma inh
COc1ccc(NN=Nc2nc3c([nH]2)c(=O)n(C)c(=O)n3C)cc1,.,16µM,4.7µM,8.9µM,.
Cc1ccc2nc(SCC(=O)NCCc3ccccc3)nc(=O)n2c1,/,/,.,/,/
N#Cc1c(-c2ccccc2)nc(SCC(=O)Nc2ccccc2)[nH]c1=O,.,.,.,.,.
CC1(C)CC(=O)C2=C(C1)NC(SCC(=O)Nc1ccccc1)=C(C#N)C21CCCCC1,.,.,.,22.4µM,.
COc1ccc(-c2nnc3sc(-c4ccccn4)nn23)cc1,.,.,/,.,.
CCC(=O)N1CCCC1(C)C(=O)Nc1ccc2nc(C)ccc2c1 (stereo not given),/,/,.,/,/
COc1ccc(-c2nnc(Nc3ccc(CC(N)=O)cc3)c3ccccc23)cc1,.,.,.,?,.
COc1cc2[nH]c(=S)nc(NCCc3ccc(S(N)(=O)=O)cc3)c2cc1OC,.,.,.,.,.
O=c1c(CN2CCN(c3ccccn3)CC2)coc2ccccc12,.,.,.,25.1µM,.
COC(=O)C[C@H]1C=C[C@H](NC(=O)c2cccc(F)c2)[C@@H](CO)O1,/,/,.,/,/
CNCCCOc1ccc(C)cc1OC,.,45µM,.,?,.
CC(=O)Nc1ccc(-n2nnnc2SCC(=O)Nc2cccc(NC(=O)c3ccco3)c2)cc1,.,50µM,.,/,.
COC(=O)N1CCC[C@@]2(CCN(C(=O)Nc3ccccc3)C2)C1,.,.,/,.,.
C[C@@H]1CN([C@@H](C)CO)S(=O)(=O)c2ccc(Br)cc2O[C@H]1CN(C)C(=O)c1cccc(F)c1,/,/,.,/,/
Cc1cccc(NC(=O)/C(C#N)=C/c2cccc([N+](=O)[O-])c2)n1,.,.,26.7µM,/,.
COC(=O)NC(CC(C)=O)c1ccco1 (stereo not given),.[10 µM],.,/,.[13.5 µM],.[10 µM]
Cc1ccc(C(C)C)c(OCc2ccc(C(=O)N/N=C/c3cccc(O)c3O)cc2)c1,2.5µM,.,.,.,1µM
CC(C)(C)C(=O)N1CCN(c2ccc(NC(=O)c3ccc([N+](=O)[O-])o3)cc2)CC1,14.1µM,.,.,/,?
COc1ccccc1CNC(=O)C(C)Sc1ccc(C)cc1 (stereo not given),.,.,21µM,.,.
Cc1ccc(C2CC2c2n[nH]c(=S)n2-c2ccc(C)cc2)cc1 (stereo not given),5.6µM,.,.,?,3.2µM
COc1ccc(-n2cc(-c3ccccc3)c3c(=O)[nH]cnc32)cc1,.,.,.,.,.
Oc1cc(CN2COc3ccccc32)c(O)cc1CNC1CCCCC1,/,/,/,.[13.5 µM],/
COc1ccc(-c2nc3cnc(OC)nc3n(Cc3cccs3)c2=O)cc1,.,.,/,?,.
Clc1ss/c(=N\c2ccccn2)c1Cl,/,35.5µM,.,?,.[0.365 µM]
O=C(Nc1ccccc1N1CCN(C(=O)c2ccccc2)CC1)c1ccc([N+](=O)[O-])o1,?,.,.,/,5.62µM
SMILES,Gal4-VP16 FLuc,Sfp PPTase inh,PLK1 PBD block,ALDH1A1 block,RORgamma inh
O=C1Nc2ccccc2N=C(c2ccc3c(c2)OCO3)C1N(C(=O)c1ccc2ccccc2c1)C1CC1 (stereo not given),/,/,.,/,/
CC1CCN(C2=NC(=O)/C(=C/c3ccccc3F)S2)CC1,.,.,.,/,.
CCOC(=O)c1cnc2ccc(OC)cc2c1Nc1ccc2c(c1)OCCO2,.,.,.,?,.
COCCCn1c(=O)/c(=C/c2ccccc2OC(F)F)s/c1=C(\C#N)C(=O)NCCOC,/,/,.,/,/
Cc1cnc(NC(=O)c2ccc3c(c2)OCCO3)s1,/,/,.,/,/
CCNc1ncc2nc(-c3ccc(F)cc3)c(=O)n(C[C@H]3CCCO3)c2n1,.,.,/,?,.
Cc1cccnc1C(NC(=O)C1CCN(CCCc2ccccc2)CC1)c1ccc(F)cc1 (stereo not given),/,/,.,/,/
CC[C@H](C)[C@H](NC(=O)[C@@H](NC(=O)[C@@H](CC(=O)NO)Cc1ccccc1)[C@@H](C)CC)C(=O)O,.,.,/,/,.
C=CCn1c(CCCOc2ccc(Cl)cc2Cl)n[nH]c1=S,5.6µM,.,.,.,3.5µM
Fc1ccc(-c2n[nH]c(=S)n2Cc2ccccc2)cc1,11µM,.,.,/,2.8µM
CCOC(=O)c1cnc2ccc(OC)cc2c1Nc1ccc(N2CCN(C)CC2)cc1,.,.,6.7µM,/,.
O=S1(=O)N[C@H](Cc2ccccc2)COc2cccc(N3CCC[C@@H]3CO)c21,/,/,.,/,/
CCCCN(CCCC)C(=O)/C=C/c1cccc([N+](=O)[O-])c1,?,.,.,4.47µM,?
CCc1ccc(C(C(=O)NCc2ccc(OC)cc2)N(CCOC)C(=O)Cc2cccs2)cc1 (stereo not given),.,.,.,1.26µM,.
Fc1cccc(-c2n[nH]c(=S)n2-c2ccccc2)c1,7.9µM,.,.,/,8.9µM
CCN1C(=O)S/C(=C/c2c(OCc3ccc(C(=O)O)cc3)ccc3ccccc23)C1=O,.,?,38µM,?,.
O=C1CC(c2ccc(Cl)cc2)CC(=O)C1CS(=O)(=O)c1ccccc1 (stereo not given),.,.,26.7µM,7.08µM,.
CC(=O)N1c2ccc(S(=O)(=O)NCC3CCC(C(=O)Nc4ncccc4C)CC3)cc2CC1C (stereo not given),.,.,21µM,/,.
COc1ccc(NC(=S)NC(=O)CC(C)C)c(OC)c1,?,.,.,.,?
O=C(NC(=S)Nc1ccc(S(=O)(=O)Nc2nccs2)cc1)c1cccnc1,.,.,?,?,.
O=C(NC(=S)NCCCN1CCOCC1)c1ccc(Br)cc1,.,.,.,.,?
Cc1ccc(S(=O)(=O)N2CCCCC2)cc1NCC(=O)Nc1ccc(Br)cc1F,/,/,.,/,/
Brc1ccc(-c2noc(-c3ccccn3)n2)o1,?,.,.,/,?
Cc1ccc(-c2nc3ccccc3[nH]2)s1,/,50µM,.,?,.[0.365 µM]
Cc1ccc(Cc2c(-c3cccc(Cl)c3)nc3c(C)cc(Br)cn23)cc1,/,/,.,/,/
SMILES,Gal4-VP16 FLuc,Sfp PPTase inh,PLK1 PBD block,ALDH1A1 block,RORgamma inh
O=C(Nc1ccc2ccccc2c1)c1ccc(Cl)cc1,?,.,.,/,?
CC[C@H](C)[C@H](NC(=O)[C@H](CCCNC(=N)N)NC(=O)[C@@H](NC(=O)[C@H](CCCNC(=N)N)NC(=O)[C@H](CCCCN)NC(=O)[C@H](CCCNC(=N)N)NC(=O)[C@@H](NC(=O)[C@H](CC(N)=O)NC(=O)[C@@H](N)CS)[C@@H](C)O)[C@@H](C)CC)C(=O)N[C@@H](CCC(N)=O)C(=O)N[C@@H](CCCNC(=N)N)C(=O)NCC(=O)N1CCC[C@H]1C(=O)NCC(=O)N[C@@H](CCCNC(=N)N)C(=O)N[C@@H](C)C(=O)N[C@@H](Cc1ccccc1)C(=O)N[C@H](C(=O)N[C@H](C(=O)N[C@H](C(=O)NCC(=O)N[C@@H](CCCCN)C(=O)O)[C@@H](C)CC)[C@@H](C)O)C(C)C,.,.,/,/,.
O=S(=O)(CS(=O)(=O)c1ccccc1)c1ccccc1,/,/,.,/,/
CC1(C)Cc2nc3sc(C(=O)NCCCO)c(N)c3cc2CO1,.,79µM,.,/,.
COCCNC(=O)C1(C)CCCN(C(=O)c2cccc(Cl)c2)C1 (stereo not given),/,/,.,/,/
O=C(c1ccco1)N1CCN(C(c2cccs2)c2nnnn2C2CCCC2)CC1 (stereo not given),.,.,.,?,.
O=C1CSC(c2ccccc2[N+](=O)[O-])N1c1ccc(O)cc1 (stereo not given),.,50µM,.,?,?
C[C@@H]1CN([C@H](C)CO)C(=O)CCCn2cc(nn2)CO[C@H]1CN(C)C(=O)Nc1cccc(Oc2ccccn2)c1,/,/,.,/,/
COc1ccccc1NCC(=O)c1ccc(Cl)cc1,.,50.1µM,.,/,.
CCOC(=O)[C@@H]1[C@H]2COc3cc(OC)ccc3[C@@H]2N2C(=O)N(c3ccc(C)cc3)C(=O)[C@@]12C,.,.,.,/,5µM
O=C(Cn1ncc(Cl)c(Cl)c1=O)c1ccc2c(c1)OCCO2,/,/,.,/,/
Cn1c(=O)c2c(nc(CN3CCN(CCO)CC3)n2CCc2ccccc2)n(C)c1=O,.,.,.,28.2µM,.
O=C(O)[C@H]1O[C@H]1C(=O)O,/,/,/,.[13.5 µM],/
O=S(=O)(c1ccc(Br)cc1)c1nc(-c2ccco2)oc1NCC1CCCO1 (stereo not given),.,.,.,14µM,.
